# “And” between values parts separate entries of the source, which are not always exact repeats. Equal values may be shown once. The source made the active and inactive calls. Rule as the data show it, unless noted: active = inhibition above about 80%; inactive = the rest.
# Columns and labels:
# [1] = compounds altering circadian rhythm period length – cell-based, LOPAC library, luminescence reporter (AID 2774; call rule not given here;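 also: values are relative to mean of DMSO wells on each plate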); conditions: circadian reporter cells, at 7 µM, actives lie on both sides
# [2] = compounds altering viability of human ES cells (AID 493140; call rule not given here;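 also: cells exposed to compounds for four days before counting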); conditions: human embryonic stem cell survival screen; stronger effect = higher value
# [3] = P. berghei load reduction in hepatocytes – cell-based, HepG2, luciferase luminescence, HepG2 viability, primary screen (AID 624349; in the data active = parasite load remaining mostly below about 12%, no sharp cut-off; inactive = mostly above about 10%;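 also: 100% = mean of DMSO negative control wells on the same plate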); conditions: P. berghei liver stage in HepG2, luciferase luminescence, concentration not given here; parasite load remaining: stronger effect = lower value; viability: measured here: HepG2 viability without parasites
# [4] = system: Hepatitis C virus NS3 helicase; test: blockers of NS3h binding to ssDNA – biochemical, fluorescence polarization, LOPAC1280 library, primary screen (AID 687035; in the data active = inhibition above about 37%); conditions: Purified HCV NS3 helicase, Cy5-dT15 ssDNA binding fluorescence polarization; stronger effect = higher value; concentration not given here
# [5] = compounds altering Cy5-DNA-NS3h complex signal – biochemical, LOPAC1280, artefact control for HCV NS3 helicase inhibitor project (AID 687037; call rule not given here); conditions: Cy5-DNA-NS3h complex fluorescence interference counterscreen
# [6] = blockers of cellular phospholipid synthesis – cell-based, LOPAC library, screen 4, primary screen (AID 1347384; call rule not given here); conditions: animal cells, phospholipid biosynthesis inhibition screen; at 10 µM
# [7] = target: NAD(+) hydrolase SARM1 (Homo sapiens) (UniProt Q6SZW1); test: blocking NAD cleavage by SARM1 SAM-TIR – cell lysate, NAD-Glo luminescence (AID 1508614;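 active = compound whose remaining NAD level is above about 45 nM, limit read from the data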;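 also: higher remaining NAD means stronger inhibition of SARM1 NADase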); conditions: SAM-TIR HEK293T lysate NADase, at 1 µM, stronger effect = higher value
# [8] = target: Mitogen-activated protein kinase 7 (Homo sapiens) (UniProt Q13164); test: Gal4-ERK5 driven luciferase induction – cell-based, HTS, primary screen (AID 1508626;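 active = luciferase signal above three times the same-plate solvent-only control wells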;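 also: luciferase driven by Gal4-ERK5 fusion binding five Gal4 sites before minimal TATA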); conditions: HeLa Gal4-ERK5 transactivation, 18 h, at 5 µM, stronger effect = higher value
# [9] = galactose survival enhancers in mitochondrial complex I cybrids – cell-based, galactose medium, ATP luminescence, primary screen (AID 1645843;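 active = z-score of at least 1.8 in each of two replicates, scored against plate mean and spread of sample wells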;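 also: positive z means more ATP and so rescue of galactose-driven cybrid death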); conditions: complex I mutant cybrid cells, 72 h, stronger effect = higher value
# [10] = growth inhibition, single agents and combos, LFS_MB_1R, cell-based, cisplatin or BGB combos, synergistic combos for chromothripsis tumors (AID 1671452); conditions: LFS_MB_1R medulloblastoma cells, stronger effect = higher value;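 also: cells exposed for 96 hours before readout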
# [11] = growth inhibition, single agents and combos, CRL2098, cell-based, BGB or cisplatin IC20 combos, synergistic combos for chromothripsis tumors (AID 1671454); conditions: CRL2098 osteosarcoma cells, drug combinations, stronger effect = higher value;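 also: cells exposed for 96 h before readout; 0% = vehicle DMSO and 100% = killing by high DMSO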
# [12] = growth inhibition, single agents and combos, HD-MB03, cell-based, BGB or cisplatin IC20 combos, synergistic combos for chromothripsis tumors (AID 1671455; in the data active = inhibition above about 83%;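 also: 0% = vehicle DMSO and 100% = high DMSO as cytotoxic control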); conditions: HD-MB03 medulloblastoma cells, stronger effect = higher value
# [13] = growth inhibition, single agents and combos, UWB1.289, cell-based, BGB or cisplatin combos, synergistic combos for chromothripsis tumors (AID 1671456); conditions: UWB1.289 ovarian carcinoma cells, stronger effect = higher value;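 also: cells exposed to compound for four days; 0% = vehicle DMSO and 100% = killing by high DMSO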
# [14] = growth inhibition, single agents and combos, LFS_MB_2R, cell-based, cisplatin combos, synergistic combos for chromothripsis tumors (AID 1671457); conditions: LFS_MB_2R medulloblastoma cells, stronger effect = higher value;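 also: cells exposed to compound for four days before readout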
# [15] = UWB1.289_BRCA1 ovarian cancer growth, cell-based, BGB or cisplatin combinations (AID 1671459); conditions: UWB1.289 BRCA1 ovarian carcinoma, drug combinations, stronger effect = higher value
# [16] = drug combination toxicity in non-malignant astrocytes – cell-based, BGB or cisplatin IC20 combos, cytotoxicity control for chromothriptic childhood tumor combination screen (AID 1671460); conditions: Human astrocytes, viability inhibition, drug combinations, at 0.5 µM, stronger effect = higher value;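 also: cells exposed to compounds for 96 hours before viability readout; 0% = vehicle and 100% = killing control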
# [17] = CRL1545 cell growth, single agent and combined, cisplatin and BGB IC20 combos (AID 1671464); conditions: CRL1545 osteosarcoma cells, stronger effect = higher value;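 also: cells exposed to compound for 96 hours before readout; 0% = vehicle DMSO and 100% = high DMSO killing control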
# [18] = liver-stage malaria parasite load reduction – cell-based, known kinase inhibitor set, luminescence, hepatoma host viability (AID 624392; call rule not given here;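 also: infected cells incubated roughly two days before readout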); conditions: Plasmodium liver stage in hepatoma cells, luciferase luminescence, concentration not given here; liver cell % of control: measured here: host liver cell viability; parasite % of control: stronger effect = lower value
# [19] = measured here: combination with BGB IC40, at 0.05 µM
# [20] = measured here: combination with cisplatin, at 0.5 µM
# [21] = measured here: combination with cisplatin, at 5 µM
# [22] = measured here: combination with BGB at IC20, at 0.5 µM
# [23] = measured here: combination with cisplatin at IC20, at 0.5 µM
# [24] = measured here: combo with BGB at IC20, at 0.5 µM
# [25] = measured here: combo with cisplatin at IC20, at 0.5 µM
# [26] = measured here: inhibition with BGB combination, at 0.05 µM
# [27] = measured here: inhibition with cisplatin combination, at 0.05 µM
# [28] = BGB combination, concentration series, at 5 µM
# [29] = cisplatin combination, concentration series, at 5 µM
# [30] = measured here: combo with BGB IC20
# [31] = measured here: combo with cisplatin IC20
# [32] = measured here: with BGB IC20 combination, at 0.5 µM
# [33] = measured here: with cisplatin IC20 combination, at 0.5 µM
# Sequence of Mitogen-activated protein kinase 7 (Homo sapiens) (Q13164 whole entry, looked up, the tested form may be a part): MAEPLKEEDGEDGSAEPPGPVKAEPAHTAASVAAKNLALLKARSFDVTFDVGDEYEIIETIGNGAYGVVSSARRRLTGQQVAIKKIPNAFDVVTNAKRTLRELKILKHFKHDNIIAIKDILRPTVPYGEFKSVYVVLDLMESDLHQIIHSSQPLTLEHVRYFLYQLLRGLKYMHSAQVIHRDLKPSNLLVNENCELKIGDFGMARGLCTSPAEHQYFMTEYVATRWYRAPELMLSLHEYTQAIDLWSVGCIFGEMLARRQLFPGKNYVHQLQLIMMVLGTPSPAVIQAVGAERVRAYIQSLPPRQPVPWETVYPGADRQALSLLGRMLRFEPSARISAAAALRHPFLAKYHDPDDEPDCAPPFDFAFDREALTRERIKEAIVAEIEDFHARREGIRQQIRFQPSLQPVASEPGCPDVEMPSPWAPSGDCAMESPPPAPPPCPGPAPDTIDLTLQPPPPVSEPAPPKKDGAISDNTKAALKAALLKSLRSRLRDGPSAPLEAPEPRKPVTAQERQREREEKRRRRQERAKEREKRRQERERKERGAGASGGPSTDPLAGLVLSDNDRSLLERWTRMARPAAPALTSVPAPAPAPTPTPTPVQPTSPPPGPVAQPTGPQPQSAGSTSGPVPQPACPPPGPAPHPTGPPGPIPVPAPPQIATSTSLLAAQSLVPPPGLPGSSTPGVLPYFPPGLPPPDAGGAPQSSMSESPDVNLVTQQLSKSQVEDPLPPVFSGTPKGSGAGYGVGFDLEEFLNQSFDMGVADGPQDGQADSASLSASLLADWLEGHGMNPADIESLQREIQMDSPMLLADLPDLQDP
# Sequence of NAD(+) hydrolase SARM1 (Homo sapiens) (Q6SZW1 whole entry, looked up, the tested form may be a part): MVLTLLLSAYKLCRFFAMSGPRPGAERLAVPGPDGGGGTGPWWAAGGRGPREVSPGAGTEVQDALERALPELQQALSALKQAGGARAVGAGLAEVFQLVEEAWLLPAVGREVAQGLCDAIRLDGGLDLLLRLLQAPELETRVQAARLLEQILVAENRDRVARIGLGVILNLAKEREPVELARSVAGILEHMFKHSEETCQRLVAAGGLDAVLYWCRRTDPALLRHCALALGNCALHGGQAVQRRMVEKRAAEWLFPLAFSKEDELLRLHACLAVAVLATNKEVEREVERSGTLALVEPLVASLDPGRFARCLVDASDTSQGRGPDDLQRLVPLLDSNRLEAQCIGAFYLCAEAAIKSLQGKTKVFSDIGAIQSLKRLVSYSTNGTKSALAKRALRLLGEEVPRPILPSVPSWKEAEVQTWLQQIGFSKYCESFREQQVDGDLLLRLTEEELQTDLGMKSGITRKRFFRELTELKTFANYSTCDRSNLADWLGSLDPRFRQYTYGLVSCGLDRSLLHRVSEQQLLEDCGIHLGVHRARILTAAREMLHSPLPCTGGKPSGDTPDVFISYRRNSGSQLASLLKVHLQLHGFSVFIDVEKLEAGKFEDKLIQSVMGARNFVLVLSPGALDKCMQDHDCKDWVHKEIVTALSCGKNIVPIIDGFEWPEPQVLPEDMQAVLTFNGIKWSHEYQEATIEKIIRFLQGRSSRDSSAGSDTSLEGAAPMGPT
structure (smiles),measurement,setting,value
CC(=O)O[C@H]1C[C@@H]2CC[C@@H]3[C@H](CC[C@@]4(C)[C@H]3C[C@H]([N+]3(C)CCCCC3)[C@@H]4OC(C)=O)[C@@]2(C)C[C@@H]1[N+]1(C)CCCCC1,period change,[1],-0.015 h (inactive)
same,survival,[2],6.75 (inactive)
same,parasite load remaining,[3],119% (inactive) and 39.7% (inactive)
same,viability,[3],75.7% and 111%
same,inhibition,[4],1% (inactive)
same,fluorescence ratio (interference),[5],1 (inactive)
same,outcome,[6],inactive
same,remaining NAD,[7],10 nM (inactive)
same,luciferase signal,[8],40 AU (inactive)
same,z-score,[9],0.28 (inactive) and 0.73 (inactive)
O=C(/C=C/c1ccc(CN(CCO)CCc2c[nH]c3ccccc23)cc1)NO,inhibition,[10]; at 0.5 µM,88.5% (active)
same,inhibition,[10]; [19],0.114%
same,inhibition,[10]; [20],107%
same,inhibition,[10]; [21],101%
same,inhibition,[11]; at 0.5 µM,80.2% (active)
same,inhibition,[11]; [22],80.4%
same,inhibition,[11]; [23],75.9%
same,inhibition,[12]; at 0.5 µM,99.8% (active)
same,inhibition,[12]; [24],99.8%
same,inhibition,[12]; [25],100%
same,inhibition,[13]; at 0.5 µM,88.8% (active)
same,inhibition,[13]; [26],9.36%
same,inhibition,[13]; [27],34.8%
same,inhibition,[14]; at 0.5 µM,87.1% (active)
same,inhibition,[14]; [20],99.3%
same,inhibition,[14]; [21],107%
same,inhibition,[15]; [28],126%
same,inhibition,[15]; at 0.5 µM,95.2% (active)
same,inhibition,[15]; [29],130%
same,inhibition,[16],95.2% (active)
same,inhibition,[16]; [30],92%
same,inhibition,[16]; [31],97.1%
same,inhibition,[17]; at 0.5 µM,87.1% (active)
same,inhibition,[17]; [32],82.2%
same,inhibition,[17]; [33],89.4%
same,inhibition,"[17]; single agent, at 0.05 µM",86.9%
same,inhibition,"[17]; single agent, at 5 µM",94.5%
O=C(/C=C/c1cccc(S(=O)(=O)Nc2ccccc2)c1)NO,inhibition,[10]; at 0.5 µM,31.6% (inactive)
same,inhibition,[10]; [19],-40%
same,inhibition,[10]; [20],39.8%
same,inhibition,[10]; [21],99.9%
same,inhibition,[11]; at 0.5 µM,-17% (inactive)
same,inhibition,[11]; [22],-63.8%
same,inhibition,[11]; [23],6.33%
same,inhibition,[12]; at 0.5 µM,86.6% (active)
same,inhibition,[12]; [24],88.4%
same,inhibition,[12]; [25],99%
same,inhibition,[13]; at 0.5 µM,41% (inactive)
same,inhibition,[13]; [26],-3.28%
same,inhibition,[13]; [27],9.18%
same,inhibition,[14]; at 0.5 µM,37.4% (inactive)
same,inhibition,[14]; [20],58.7%
same,inhibition,[14]; [21],105%
same,inhibition,[15]; [28],99.6%
same,inhibition,[15]; at 0.5 µM,41.8% (inactive)
same,inhibition,[15]; [29],120%
same,inhibition,[16],31.9% (inactive)
same,inhibition,[16]; [30],38.1%
same,inhibition,[16]; [31],9.25%
same,inhibition,[17]; at 0.5 µM,90.5% (active)
same,inhibition,[17]; [32],88.7%
same,inhibition,[17]; [33],91.2%
same,inhibition,"[17]; single agent, at 0.05 µM",-2.13%
same,inhibition,"[17]; single agent, at 5 µM",85.5%
Cn1c(=O)n(-c2ccc(C(C)(C)C#N)cc2)c2c3cc(-c4cnc5ccccc5c4)ccc3ncc21,liver cell % of control,[18],79.1% and 72.9%
same,parasite % of control,[18],288% (inactive) and 494% (inactive) and 6.49% (inactive)
O=C(CCCCCCNC(=O)c1cnc(N(c2ccccc2)c2ccccc2)nc1)NO,inhibition,[10]; at 0.5 µM,-2.12% (inactive) and -15.9% (inactive)
same,inhibition,[10]; [19],-29.1% and -24.9%
same,inhibition,[10]; [20],6.1% and -31.8%
same,inhibition,[10]; [21],84.8% and 59.4%
same,inhibition,[11]; at 0.5 µM,-71.5% (inactive) and -77.4% (inactive)
same,inhibition,[11]; [22],-57.1% and -110%
same,inhibition,[11]; [23],-110% and -74.1%
same,inhibition,[12]; at 0.5 µM,1.23% (inactive) and -11.6% (inactive)
same,inhibition,[12]; [24],-8.85% and -13.2%
same,inhibition,[12]; [25],14.2% and -7.98%
same,inhibition,[13]; at 0.5 µM,1.59% (inactive) and 9.83% (inactive)
same,inhibition,[13]; [26],-25.2% and -41.7%
same,inhibition,[13]; [27],-17.6% and -12.7%
same,inhibition,[14]; at 0.5 µM,-17.5% (inactive) and -17% (inactive)
same,inhibition,[14]; [20],-3.75% and -9.43%
same,inhibition,[14]; [21],74.7% and 60.9%
same,inhibition,[15]; [28],47.7% and 28.3%
same,inhibition,[15]; at 0.5 µM,1.98% (inactive) and -9.53% (inactive)
same,inhibition,[15]; [29],66.1% and 58.6%
same,inhibition,[16],-18.3% (inactive) and 0.04% (inactive)
same,inhibition,[16]; [30],-21.3% and 12.4%
same,inhibition,[16]; [31],-18.3% and -8.91%
same,inhibition,[17]; at 0.5 µM,-14% (inactive) and -9.25% (inactive)
same,inhibition,[17]; [32],-11% and -28.2%
same,inhibition,[17]; [33],-17.4% and -1.39%
same,inhibition,"[17]; single agent, at 0.05 µM",-31.8% and -21.9%
same,inhibition,"[17]; single agent, at 5 µM",89.1% and 74.4%
